Measured values as given in the supplement of paper PMC9694430.

Test system: LOC_OS01G13800-cb001
Test: thermal shift delta Tm vs DMSO control; higher = stronger stabilization (binding)
Conditions: 12.5 µM; protein concentration 2 µM
How it was run: (§1)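 Compounds dissolved in DMSO were added to purified rice kinase domain constructs, which had been expressed in E. coli, for differential scanning fluorimetry. Each well held 19.5 μl of 2 μM kinase in 100 mM potassium phosphate pH 7.5, 150 mM NaCl, 10% glycerol and 5 × SYPRO Orange. Fluorescence was followed from 25°C to 95°C at a rate of 0.05°C/s. Shifts in Boltzmann-fitted melting temperature are triplicate means relative to DMSO-only protein.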

SMILES	thermal shift delta Tm [°C]
O=C1NC(=O)C(=Cc2ccc(-c3ccc(F)cc3)o2)S1 (stereo in doubt)	0.53
CONC(=O)c1ccccc1Nc1cc(Nc2cc(C)nn2C(C)C)ncc1Cl	-0.17
O=C(O)c1ccc2c3c1cccc3c(=O)n1c3ccccc3nc21	0.32
OC1CCC(Oc2cccc3cnc(Nc4ccc5nc[nH]c5c4)nc23)CC1 (centres undefined)	0.31
CN1CCN(Cc2ccc(-c3cnc4[nH]cc(-c5ccc6[nH]ccc6c5)c4c3)cc2)CC1	-0.19
Cc1cc(N2CCOCC2)cc2[nH]c(-c3c(NC[C@@H](O)c4cccc(Cl)c4)cc[nH]c3=O)nc12	0.09
S=C(NCc1ccc2c(c1)OCO2)N1CCN(c2ncnc3c2oc2ccccc23)CC1 [Amuvatinib (MP-470)]	1.03
COc1cc2c(N3CCN(C(=O)Nc4ccc(OC(C)C)cc4)CC3)ncnc2cc1OCCCN1CCCCC1 [Tandutinib (MLN518)]	0.92
COc1cc(-c2cc(-c3ccc(N4CCNCC4)cc3)cnc2C)cc(OC)c1OC	-0.6
O=C(Nc1ccc(OC(F)(F)F)cc1)c1sccc1NCc1ccnc2ccccc12	0.57
Cc1nc2ccc(-n3ncc(C(=O)c4cc5ccccc5[nH]4)c3N)cc2[nH]1	0
CC(C)n1ncnc1-c1cn2c(n1)-c1ccc(O[C@@H](C)C(N)=O)cc1OCC2	0.67
O=C(O)[C@]1(Cc2cccc(Nc3nccs3)n2)CC[C@@H](Oc2cccc(Cl)c2F)CC1	-1.25
O=C(O)CCC(=O)Nc1ccc(Br)cn1 [Bikinin]	0.21
CCOc1cc2ncc(C#N)c(Nc3ccc(OCc4ccccn4)c(Cl)c3)c2cc1NC(=O)/C=C/CN(C)C [Neratinib (HKI-272)]	0.47
O=C(Nc1cccc(C(F)(F)F)c1)c1cccc2cc(Oc3cc(CO)ncn3)ccc12	0.56
CC1(C)C=Cc2c(ccc3c2OC[C@@H](c2ccc(O)cc2O)C3)O1 [Glabridin]	0.08
COc1ccccc1-c1cc(Nc2cccc(CS(N)(=O)=O)c2)ncn1	0.56
Cc1ccc(C(=O)Nc2ccc(Oc3cc4cnn(C)c4cc3-c3cn[nH]c3)c(F)c2)c(=O)n1-c1ccc(F)cc1	1.46

SMILES	thermal shift delta Tm [°C]
CCS(=O)(=O)c1cccc(-c2cc(C(=O)NC3CCN(C)CC3)c(C)c3[nH]c4ncc(C)cc4c23)c1	-0.51
CCc1cncnc1N1CCN(Cc2nc3ccc(C(F)(F)F)cc3[nH]2)CC1	0.07
Cc1ccc(NC(=O)c2ccc(CN3CCN(C)CC3)cc2)cc1Nc1nccc(-c2cccnc2)n1 [Imatinib (STI571)]	-0.47
CCn1c(=O)c(-c2ccc(Cl)cc2Cl)cc2cnc(Nc3ccc(N4CCNCC4)c(F)c3)nc21	0.11
COc1cc(N2CCN(C)CC2)ccc1Nc1ncc2c(n1)N(C)c1ccccc1C(=O)N2	-0.23
CCn1c(-c2nonc2N)nc2cnc(Oc3cccc(NC(=O)c4ccc(OCCN5CCOCC5)cc4)c3)cc21	0.89
O=C1Cc2c([nH]c3ccc(Br)cc23)-c2ccccc2N1 [Kenpaullone]	1.78
COC(=O)Nc1ccc(-c2nc(N3CCOCC3)c3cnn(C4CCN(C(=O)OC)CC4)c3n2)cc1	0.44
Nc1ncc(-c2ccnc(Nc3ccncc3)n2)c(CC2CC2)n1	0.81
C=CC(=O)Nc1ccc2ncnc(Nc3cccc(Br)c3)c2c1	-0.18
COc1nccc(-c2c(-c3ccc(F)cc3)ncn2C2CCC(O)CC2)n1 (centres undefined)	0.22
CC(C)Nc1cc(-c2c[nH]c(C(=O)N[C@H](CO)c3cccc(Cl)c3)c2)c(Cl)cn1	0.75
CN1CCN(Cc2ccc(NC(=O)Nc3ccc(Oc4ccnc(N)n4)cc3)cc2C(F)(F)F)CC1	0.15
O=C(NCCO)c1cccc(-c2cc(Nc3ccc(OC(F)(F)F)cc3)ncn2)c1	0.62
CC(C)(O)CNc1ncc(-c2ccnc(Nc3ccnc(Cl)c3)n2)c(CC2CC2)n1	-0.19
O=C1NC(=O)C(c2ccccc2[N+](=O)[O-])=C1Nc1ccc(O)c(Cl)c1	0.72
CCOc1cc(N2CCC(O)CC2)ccc1Nc1ncc2c(n1)N(C)c1ccccc1C(=O)N2C	-0.03
COc1ccc(-c2ccc3ncc4c(c3c2)n(-c2ccc(N3CCNCC3)c(C(F)(F)F)c2)c(=O)n4C)cn1	0.05

Test system: LOC_OS01G14860-cb001
Test: as above
Conditions: 12.5 µM; protein concentration 2 µM
How it was run: as §1

SMILES	thermal shift delta Tm [°C]
O=C1NC(=O)C(=Cc2ccc(-c3ccc(F)cc3)o2)S1 (stereo in doubt)	0.85
CONC(=O)c1ccccc1Nc1cc(Nc2cc(C)nn2C(C)C)ncc1Cl	0.66
O=C(O)c1ccc2c3c1cccc3c(=O)n1c3ccccc3nc21	1.4
OC1CCC(Oc2cccc3cnc(Nc4ccc5nc[nH]c5c4)nc23)CC1 (centres undefined)	7.5
CN1CCN(Cc2ccc(-c3cnc4[nH]cc(-c5ccc6[nH]ccc6c5)c4c3)cc2)CC1	4.87
Cc1cc(N2CCOCC2)cc2[nH]c(-c3c(NC[C@@H](O)c4cccc(Cl)c4)cc[nH]c3=O)nc12	1.24
S=C(NCc1ccc2c(c1)OCO2)N1CCN(c2ncnc3c2oc2ccccc23)CC1 [Amuvatinib (MP-470)]	0.42
COc1cc2c(N3CCN(C(=O)Nc4ccc(OC(C)C)cc4)CC3)ncnc2cc1OCCCN1CCCCC1 [Tandutinib (MLN518)]	0.05
COc1cc(-c2cc(-c3ccc(N4CCNCC4)cc3)cnc2C)cc(OC)c1OC	-0.12
O=C(Nc1ccc(OC(F)(F)F)cc1)c1sccc1NCc1ccnc2ccccc12	0.78
Cc1nc2ccc(-n3ncc(C(=O)c4cc5ccccc5[nH]4)c3N)cc2[nH]1	0.41
CC(C)n1ncnc1-c1cn2c(n1)-c1ccc(O[C@@H](C)C(N)=O)cc1OCC2	0.28
O=C(O)[C@]1(Cc2cccc(Nc3nccs3)n2)CC[C@@H](Oc2cccc(Cl)c2F)CC1	5.16
O=C(O)CCC(=O)Nc1ccc(Br)cn1 [Bikinin]	1.54
CCOc1cc2ncc(C#N)c(Nc3ccc(OCc4ccccn4)c(Cl)c3)c2cc1NC(=O)/C=C/CN(C)C [Neratinib (HKI-272)]	6.67
O=C(Nc1cccc(C(F)(F)F)c1)c1cccc2cc(Oc3cc(CO)ncn3)ccc12	0.71
CC1(C)C=Cc2c(ccc3c2OC[C@@H](c2ccc(O)cc2O)C3)O1 [Glabridin]	1.32
COc1ccccc1-c1cc(Nc2cccc(CS(N)(=O)=O)c2)ncn1	1.07
Cc1ccc(C(=O)Nc2ccc(Oc3cc4cnn(C)c4cc3-c3cn[nH]c3)c(F)c2)c(=O)n1-c1ccc(F)cc1	3.24

SMILES	thermal shift delta Tm [°C]
CCS(=O)(=O)c1cccc(-c2cc(C(=O)NC3CCN(C)CC3)c(C)c3[nH]c4ncc(C)cc4c23)c1	4.38
CCc1cncnc1N1CCN(Cc2nc3ccc(C(F)(F)F)cc3[nH]2)CC1	0.3
Cc1ccc(NC(=O)c2ccc(CN3CCN(C)CC3)cc2)cc1Nc1nccc(-c2cccnc2)n1 [Imatinib (STI571)]	0.24
CCn1c(=O)c(-c2ccc(Cl)cc2Cl)cc2cnc(Nc3ccc(N4CCNCC4)c(F)c3)nc21	3.38
COc1cc(N2CCN(C)CC2)ccc1Nc1ncc2c(n1)N(C)c1ccccc1C(=O)N2	0.43
CCn1c(-c2nonc2N)nc2cnc(Oc3cccc(NC(=O)c4ccc(OCCN5CCOCC5)cc4)c3)cc21	6.06
O=C1Cc2c([nH]c3ccc(Br)cc23)-c2ccccc2N1 [Kenpaullone]	7.46
COC(=O)Nc1ccc(-c2nc(N3CCOCC3)c3cnn(C4CCN(C(=O)OC)CC4)c3n2)cc1	0.21
Nc1ncc(-c2ccnc(Nc3ccncc3)n2)c(CC2CC2)n1	2.55
C=CC(=O)Nc1ccc2ncnc(Nc3cccc(Br)c3)c2c1	0.1
COc1nccc(-c2c(-c3ccc(F)cc3)ncn2C2CCC(O)CC2)n1 (centres undefined)	-0.06
CC(C)Nc1cc(-c2c[nH]c(C(=O)N[C@H](CO)c3cccc(Cl)c3)c2)c(Cl)cn1	5.82
CN1CCN(Cc2ccc(NC(=O)Nc3ccc(Oc4ccnc(N)n4)cc3)cc2C(F)(F)F)CC1	7.67
O=C(NCCO)c1cccc(-c2cc(Nc3ccc(OC(F)(F)F)cc3)ncn2)c1	1.32
CC(C)(O)CNc1ncc(-c2ccnc(Nc3ccnc(Cl)c3)n2)c(CC2CC2)n1	2.06
O=C1NC(=O)C(c2ccccc2[N+](=O)[O-])=C1Nc1ccc(O)c(Cl)c1	0.92
CCOc1cc(N2CCC(O)CC2)ccc1Nc1ncc2c(n1)N(C)c1ccccc1C(=O)N2C	0.03
COc1ccc(-c2ccc3ncc4c(c3c2)n(-c2ccc(N3CCNCC3)c(C(F)(F)F)c2)c(=O)n4C)cn1	2.59
